VACV Venus inh = inhibitors of vaccinia virus (Venus reporter); Vaccinia virus Venus reporter expression, fluorescence; Potency, µM (series often up to 36.5 µM), without a hit: top-dose activity change, negative = inhibition, hits mostly inhibitors; actives 0.46% (n = 330,000); AID 720580; calls by dose curve; tested in A549 cells; note: potency is the fitted concentration of half-maximal effect; nearly all actives have a fitted effect of over 30% in size
FMDV antiviral = foot and mouth disease virus antiviral activity; actives 1.2% (n = 410,000); Potency, µM (titrated, usually from 57.9 µM), for the others: at the highest dose activity change, negative = inhibition, hits mostly inhibitors; FMDV antiviral cell-based qHTS; AID 1159524; calls by dose curve; tested in HEK293T cells; note: read-out not given here; potency is the fitted concentration of half-maximal effect; nearly all actives have a fitted effect of over 45% in size
FBPA Giardia inh = blocks Giardia fructose-bisphosphate aldolase activity; AID 2451; Potency, µM (top dose mostly 59.6 µM), inactives show at the top dose activity, negative = inhibition, most hits filed as inhibitors; actives 0.71% (n = 290,000); purified Giardia FBPA; note: potency is the fitted concentration of half-maximal effect; nearly all actives have a fitted effect of over 55% in size
Target sequence (A8B2U2 whole entry, looked up): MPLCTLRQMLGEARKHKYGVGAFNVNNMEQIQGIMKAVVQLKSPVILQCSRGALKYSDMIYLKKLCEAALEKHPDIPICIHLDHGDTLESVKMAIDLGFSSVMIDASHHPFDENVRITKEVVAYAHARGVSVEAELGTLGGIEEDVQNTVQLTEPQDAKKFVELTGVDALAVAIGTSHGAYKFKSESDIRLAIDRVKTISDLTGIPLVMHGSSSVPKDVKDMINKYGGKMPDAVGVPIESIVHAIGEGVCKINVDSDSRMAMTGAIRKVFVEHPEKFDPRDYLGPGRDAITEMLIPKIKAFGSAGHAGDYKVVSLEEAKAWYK
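Giardia FBPA (40 nM reagent) was preincubated 10 min at RT with compound (up to 57.5 uM final), then substrate plus GAPDH/TPI/NAD/arsenate coupling system with diaphorase/resazurin was added; resorufin fluorescence (525/598 nm) was read after 20 min.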
HCMV inh = human cytomegalovirus inhibition | actives 4.5% (n = 410,000) | HFF cells, HCMV-luciferase reporter, 72 h; active compounds read low | activity change, negative = inhibition, % at 57.5 µM; in the data active = activity change below about -60%; inconclusive = no clear call, values can overlap the other calls; inactive = above about -39%
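Inhibition of viral replication was scored as loss of reporter luminescence in HFFs infected with HCMV-luciferase (MOI 1 PFU/cell) for 72 h; compounds tested at 2 doses, normalized to buffer and Salinomycin controls.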
Vaccinia mCherry = inhibitors of vaccinia virus infection (mCherry reporter signal); actives 0.63% (n = 310,000); Potency, µM (series often up to 36.5 µM), without a hit: at the highest dose activity change, negative = inhibition, usual class: inhibitors; AID 720579; Vaccinia virus mCherry reporter infection, fluorescence; calls by dose curve; tested in A549 cells; note: potency is the fitted concentration of half-maximal effect; nearly all actives have a fitted effect of over 35% in size
HCV inhibitor = blocks hepatitis C virus. Huh7.5.1 HCVcc-Cre infection, luciferase reporter, 44 h. Potency, µM (titrated, usually from 41.8 µM), inactives show at the highest dose activity change, negative = inhibition, most hits filed as inhibitors. actives 3.4% (n = 340,000). AID 651820; note: potency is the fitted concentration of half-maximal effect
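Infectious HCVcc-Cre (~0.5 moi) was added to cells just after compound, with cells seeded 4 h earlier at 1,000 per well. Luciferase activity after 44 h culture reported infection; substrate was incubated 15 min at room temperature before reading.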
Starred values were filed as active, the others as inactive; i = inactive; ? = inconclusive; . = no result given; + = active, no number; [ ] = another dose, or the depositor's remark. Most compounds without a hit are left out; they make up all but 7.5% or so of the library. Unless noted, calls come from the whole dose curve; as a rule, active = well fitted curve in the direction sought with a large enough effect; inconclusive = small, poorly fitted or top-dose-only effect, or another doubt; inactive = no such curve, though single readings can be large; an effect the other way counts as inactive or inconclusive. % is set by controls: 0 for no effect and ±100 for the full control effect.

SMILES	VACV Venus inh	FMDV antiviral	FBPA Giardia inh	HCMV inh	Vaccinia mCherry	HCV inhibitor
COCCn1c(=O)c(C)nc2cnc(Oc3cccc(Cl)c3)nc21	.	-28%	2%	.	.	.
CCNc1ccccc1CP(=O)(c1ccccc1)c1ccccc1O (centres undefined)	7%	2%	1.8µM*	-18	i	-1%
CCOC(=O)C1(CCOc2ccccc2)CCN(Cc2ccncc2)CC1	-10%	?	-1%	-34	-25%	?
COC(=O)[C@]12CCCCC=C1N(Cc1cccc3ccccc13)C(=O)[C@H](CC(=O)NCC13CC4CC(CC(C4)C1)C3)C2	-15%	-14%	.	-85*	-7%	.
O=C(Nc1ccc(S(=O)(=O)N2CCOCC2)cc1)c1ccc(CN2CCc3ccccc3C2)cc1	?	?	-11%	.	.	?
CCCC(c1nnnn1C1CCCCC1)N1C(=O)C(=O)c2ccccc21 (centres undefined)	.	.	.	-17	.	.
Cc1ccc(NC(=O)c2nc(S(=O)(=O)Cc3ccc(F)cc3)ncc2Cl)cc1C	?	28µM*	.	-98*	-27%	.
Cc1cccc(OCC(=O)Nc2ccc(N3CCN(C(=O)c4ccccc4)CC3)cc2)c1C	-22%	14µM*	-2%	14	?	?
Cc1ccc(-c2onc(C)c2C)cc1S(=O)(=O)NC1CCC(C)CC1 (centres undefined)	-21%	19%	.	-67*	-20%	.
Cc1ccc(S(=O)(=O)c2nc(C)c3c(n2)CCC3)cc1	1%	15%	10%	16	.	12%
Cc1cccc(NC(=O)CNC(=O)[C@@H](Cc2ccccc2)NC(=O)[C@H]2O[C@@H](n3ccc(N)nc3=O)[C@H](O)[C@@H]2O)c1C	.	.	.	32	.	.
CCOC(=O)c1cc(C(=O)OCC)c(=O)[nH]c1SCc1ccccc1	.	-9%	1%	-16	.	1%
COC(=O)/C(=C\c1cc(OC)c(OC)c(OC)c1)c1nc2ccccc2[nH]1	-11%	16µM*	-3%	-98*	-20%	?
Cc1ccccc1-c1noc(-c2ccc(N3CCCC3)c([N+](=O)[O-])c2)n1	2%	-32%	.	-69*	-5%	.
CCOC(=O)c1cnc2ccc(C)cc2c1Nc1ccc(N2CCOCC2)cc1	-24%	0%	-13%	-13	?	?
CC(C)CNc1nnnc2c1sc1nc(N3CCOCC3)c3c(c12)CC(C)(C)SC3	-16%	?	-7%	?	?	10µM*
O=S(=O)(c1ccccc1)c1nnn2c1nc(NCc1ccccc1)c1cc(Cl)ccc12	-30%	9%	.	4	?	.
Cc1c(C)n(Cc2ccccc2)c2ncnc(Cl)c12	.	?	-4%	-88*	.	?
COc1ccc(OC)c(CCNC(=O)c2cnn(-c3ccccc3)c2-n2cccc2)c1	-14%	0%	.	-90*	-8%	.
COc1cccc2sc(N3CCN(C(=O)c4ccc([N+](=O)[O-])o4)CC3)nc12	13µM*	?	.	.	8.9µM*	7.9µM*
Cc1ccc(NC(=O)Cn2cc(S(=O)(=O)Cc3ccc(F)cc3)c3ccccc32)cc1Cl	-20%	-15%	.	?	-2%	.
CSc1ccc(CSCC(=O)N2CCN(S(=O)(=O)c3ccc(C)cc3C)CC2)cc1	.	?	.	-20	.	8.9µM*
CN(c1ccccc1)S(=O)(=O)c1ccc(Cl)c(C(=O)Nc2ccncc2)c1	.	?	.	-26	.	?
O=C(CCCN1CCC(C(O)c2ccc(F)cc2)CC1)c1ccc(F)cc1 (centres undefined)	10%	-21%	.	6	i	.
CCc1cc2c(Nc3ccc(O)cc3)nc(C)nc2s1	.	-13%	?	-7	.	?
SMILES	VACV Venus inh	FMDV antiviral	FBPA Giardia inh	HCMV inh	Vaccinia mCherry	HCV inhibitor
Cc1cccc(NC2=Nc3ccccc3N3C2=Nc2c(c(C)nn2-c2ccccc2)C3c2ccc(O)c(O)c2)c1 (centres undefined)	?	-22%	-12%	-97*	.	?
Cc1c(C(=O)C(=O)N2c3ccccc3CC2C)c2ccccc2n1C (centres undefined)	?	3%	-22%	-64*	-24%	-29%
CC(=O)OCCN(CCCn1c(-c2ccncc2)nc2ccccc21)c1nc(CN2CCCCC2)cs1	8%	-10%	?	28	2%	2.5µM*
O=C(NC1CCCCC1)c1ccc([N+](=O)[O-])o1	?	-14%	-3%	.	?	-12%
COc1ccc(-c2cc3nc(C)cc(N)n3n2)cc1	-14%	-53%	-6%	153	-8%	13%
CCCCc1c(-c2ccc(OC)cc2)ncn1CCc1ccccc1OC	?	22µM*	.	-85*	?	.
O=C(NCc1ccccc1)c1onc(CS(=O)(=O)c2ccccn2)c1C(=O)NCc1ccccc1	-11%	-23%	.	-12	i	-11%
CC(=O)Nc1cccc(/C(C)=N/NC(=O)c2ccc(NS(=O)(=O)c3cccs3)cc2)c1	-20%	-13%	3%	-37	i	-3%
Cc1nc(Sc2nnnn2C)c2c3c(sc2n1)CCC3	?	?	5%	-103*	.	4%
CC1CCCN(c2ccc(C(=O)N3CCC4(CC3)OCCO4)cc2[N+](=O)[O-])C1 (centres undefined)	1%	42%	2%	-25	i	27%
CCOC(=O)Oc1ccc2oc(C)c(C(=O)OCCOC)c2c1	.	0%	.	6	.	-6%
Cn1cc(C(=O)c2ccc(Cl)cc2Cl)cc1C(=O)N/N=C(\N)COc1ccc(Cl)cc1	-25%	?	7%	0	?	13µM*
O=C(c1ccc(S(=O)(=O)c2ccccc2Cl)c([N+](=O)[O-])c1)N1CCCCCC1	-25%	?	-8%	-65*	-13%	?
c1ccc(OCc2nc3ccccc3[nH]2)cc1	.	45%	-7%	50	.	?
CCOc1ccccc1C(=O)Nc1cc(C(=O)NCCc2ccccc2)ccc1Cl	-16%	.	7%	-10	i	2.5µM*
N#Cc1cnn(-c2ccccc2)c1N	-22%	.	0%	-30	-13%	?
COc1cccc(-c2cc(C(F)(F)F)n3nc(C(=O)N4CCCCC4c4cccnc4)cc3n2)c1 (centres undefined)	-13%	?	-1%	-68*	i	5.6µM*
CNC[C@H](CC1CCCCC1)NC[C@H](Cc1ccccc1)NCCC12CC3CC(CC(C3)C1)C2	10µM*	32µM*	?	-105*	?	1%[8.37 µM]
Nc1cc(S(=O)(=O)Nc2ccccc2Cl)ccc1N1CCCCC1	.	23%	.	?	.	6.3µM*
COc1cc2c(cc1OC)C(C)N(C(=O)C(NC(=O)c1ccccc1)C(C)C)CC2 (centres undefined)	1%	-10%	6%	65	36%	?
